Source: PubChem BioAssay
Tau fibril ThT = blocks human tau fibril formation measured by thioflavin T | recombinant tau K18 P301L, heparin-induced fibrillization, ThT fluorescence | Potency, µM (series often up to 57.4 µM), usual class: inhibitors | actives 2.1% (n = 270,000) | AID 1460; further: nearly all actives have a fitted effect of over 55% in size
Target sequence (P10636 561-689 P618L limits assumed): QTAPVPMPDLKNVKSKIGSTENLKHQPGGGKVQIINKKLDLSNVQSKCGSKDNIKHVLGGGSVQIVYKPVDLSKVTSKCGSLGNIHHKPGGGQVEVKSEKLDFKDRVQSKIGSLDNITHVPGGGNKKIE
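Aggregation was driven by heparin (20 uM final) acting on recombinant tau […] bearing P301L in 100 mM sodium acetate pH 7; fibrils were detected with Thioflavin T.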
Tau fluor cs = counter-screen for tau fibril formation inhibitors; AID 1463; Potency, µM (doses to about 57.7 µM); tau K18 P301L Alexa594 fluorescence, heparin fibrillization; actives 0.93% (n = 280,000); further: nearly all actives have a fitted effect of over 55% in size
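Human tau K18 P301L (15 uM unlabeled, 0.24 uM Alexa 594-labeled) in 100 mM sodium acetate pH 7 with 20 uM heparin, 6 hr at 37 C. ThT 30 uM added, 1 hr ambient; Alexa 594 FP and total fluorescence read at 555/632 nm.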
USP1 inh = USP1/UAF1 (human) deubiquitinase inhibition; O94782; recombinant USP1/UAF1, Ub-Rhodamine cleavage fluorescence; Potency, µM (doses to about 57.1 µM), hits mostly inhibitors; actives 0.23% (n = 390,000); further: nearly all actives have a fitted effect of over 60% in size
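USP1/UAF1 complex (1 nM) preincubated 15 min at room temperature with compound, then Ub-Rho substrate (150 nM final) added. Kinetic fluorescence at 480/540 nm over 6 reads at 60 s intervals; 50 mM HEPES pH 7.8, 0.5 mM EDTA, 0.1 mg/ml BSA, 1 mM TCEP, 0.01% Tween-20.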
Tau fibril FP = blocks human tau fibril formation measured by polarization; AID 1468; P10636; actives 0.39% (n = 280,000); Potency, µM (top dose mostly 57.7 µM), most hits filed as inhibitors; K18 P301L tau heparin fibrillization, Alexa594 FP, 6 h; further: nearly all actives have a fitted effect of over 55% in size
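Quantitative HTS format: compounds meet 15 uM recombinant K18 P301L tau and Alexa 594-tau tracer in 100 mM sodium acetate pH 7; 20 uM heparin triggers fibrillization at 37 C over 6 hr; FP gives the signal.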
Coupling enz = coupling enzyme interference in Giardia aldolase counter-screen. coupling enzyme system counterscreen, AmpLite Red fluorescence. activity change, negative = inhibition, % at 58.2 µM, hits read low. actives 0.67% (n = 290,000). AID 2472; in the data active means activity change below about -30%
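Compounds tested against the coupling enzymes alone at 57.5 uM final; readout was AmpLite Red fluorescence (525/598 nm) after 20 min at RT.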
Each line names hits and unclear results; the compound was inactive in the other large screens. The list is not random: actives were taken first. Their share in the collection is about 2.3%. Unless noted, the call rests on the fitted dose curve; in most records, active means well fitted curve in the direction sought with a large enough effect; inconclusive means small, poorly fitted or top-dose-only effect, or another doubt; inactive means no such curve, though single readings can be large; an effect the other way counts as inactive or inconclusive.

C=CCn1c(O)c(C(C)=Nc2ccc(N(CC)CC)cc2)c(=O)[nH]c1=O	Tau fibril ThT inconclusive
O=C(O)Cc1cccnc1C(=O)O	Tau fibril ThT inconclusive, Coupling enz -68 (no result: USP1 inh)
CC(C)C[C@H]1C(=O)N2CCC[C@@H]2[C@]2(O)O[C@](NC(=O)[C@@H]3C=C4c5cccc6[nH]c(Br)c(c56)C[C@H]4N(C)C3)(C(C)C)C(=O)N12	Tau fibril ThT inconclusive, Tau fluor cs inconclusive (no result: USP1 inh)
Cc1cc(C)c(Cn2c3ccccc3c3cnn(CC(=O)NCc4ccc(Cl)cc4)c(=O)c32)c(C)c1	USP1 inh inconclusive, Tau fibril FP inconclusive (no result: Coupling enz)
CC(CCC(=O)O)C1CCC2C3CC[C@H]4CC(O)CC[C@@]4(C)C3CC[C@@]12C (stereo partly specified)	none (no result: USP1 inh)
COc1ccc(CN2C(=O)NC(=O)/C(=C\c3ccco3)C2=O)cc1	Tau fibril ThT inconclusive, USP1 inh inconclusive, Tau fibril FP inconclusive
CC(C)N1C(=O)/C(=C/C=C/c2ccco2)C(=O)N(Cc2ccco2)C1=O	Tau fibril ThT 28µM, Tau fibril FP inconclusive
Cc1ccc(Cl)cc1NC(=O)Cn1c(=O)oc2cc(S(=O)(=O)N3CCCCCC3)ccc21	Tau fibril FP inconclusive (no result: Coupling enz)
C/C(=N\Nc1cccc2ccccc12)c1c(O)n(Cc2ccccc2)c(=O)[nH]c1=O	Tau fibril ThT 18µM, Tau fluor cs inconclusive, Tau fibril FP inconclusive
O=C1NC(=O)N(CCc2ccc(F)cc2)C(=O)/C1=C/c1ccco1	Tau fibril ThT 10µM, Tau fluor cs inconclusive, Tau fibril FP inconclusive
CC(=O)OC1CC2C(C)(C)C(O)C=C[C@@]2(C)C2CC[C@]3(C)C(=CC(=O)OC3c3ccoc3)[C@]12C (stereo partly specified)	Tau fibril ThT 35µM, Tau fibril FP inconclusive (no result: USP1 inh)
CN(C)c1ccc(/C=C2/C(=O)NC(=O)N(Cc3ccco3)C2=O)cc1	Tau fibril ThT inconclusive
N#CC(C#N)=NNc1ccc(-n2ccc(C(F)(F)F)n2)cc1	USP1 inh inconclusive (no result: Tau fibril ThT)
CCN1C(=O)C(=C/C=C/c2ccco2)C(=O)N(CC)C1=S	Tau fibril ThT 16µM, USP1 inh inconclusive, Tau fibril FP inconclusive
CC(C)C[C@H](NC(=O)[C@H](CC(C)C)NC(=O)[C@H](Cc1ccccc1)NC(=O)[C@@H](N)Cc1ccc(O)cc1)C(=O)N[C@@H](CCCN=C(N)N)C(=O)N[C@@H](CC(N)=O)C(=O)N1CCC[C@H]1C(=O)O	none (no result: Tau fibril ThT, Tau fluor cs, USP1 inh, Tau fibril FP)
CC(=O)OC1CC(OC(C)=O)[C@]2(C)C(CC(OC(C)=O)[C@]3(C)C2CC[C@@]2(C)C(c4ccoc4)C(=O)C4O[C@]432)C1(C)C (stereo partly specified)	none (no result: USP1 inh)
COc1ccc(/C=C2/C(=O)N(Cc3ccco3)C(=O)N(C(C)C)C2=O)cc1	Tau fibril ThT 18µM, USP1 inh inconclusive, Tau fibril FP inconclusive
CC(C)c1ccc(N2C(=O)NC(=O)/C(=C\C=C\c3ccco3)C2=O)cc1	Tau fibril ThT inconclusive, Tau fibril FP inconclusive
COc1ccccc1NC(=O)Oc1cccc(OC(=O)c2ccccc2)c1	USP1 inh inconclusive
CC(C)[C@H]1C(=O)N2CCC[C@H]2[C@]2(O)O[C@](NC(=O)[C@@H]3C=C4c5cccc6[nH]cc(c56)C[C@H]4N(C)C3)(C(C)C)C(=O)N12	Tau fibril ThT inconclusive, Tau fluor cs inconclusive, USP1 inh 22µM, Tau fibril FP inconclusive, Coupling enz -46
C/C(=N\NC(=O)c1ccccc1)c1c(O)n(Cc2ccccc2)c(=O)[nH]c1=O	Tau fluor cs inconclusive (no result: Tau fibril ThT)
O=C1NC(=O)N(Cc2ccccc2)C(=O)/C1=C/C=C/c1ccco1	Tau fibril ThT 10µM, Tau fibril FP inconclusive
C=CCn1c(O)c(C(C)=Nc2ccc(N(C)C)cc2)c(=O)[nH]c1=O	Tau fibril ThT 18µM, Tau fluor cs inconclusive
CC(C)C1C(=O)N2CCCC2[C@]2(O)O[C@@](NC(=O)[C@@H]3C=C4c5cccc6[nH]cc(c56)C[C@H]4N(C)C3)(C(C)C)C(=O)N12 (stereo partly specified)	Tau fibril ThT 20µM, Tau fluor cs inconclusive, Tau fibril FP inconclusive, Coupling enz -34 (no result: USP1 inh)
Cc1cc(Br)ccc1N1C(=O)CC(=O)NC1=O	Tau fibril ThT 13µM, Tau fibril FP inconclusive
